system: ULK1; details: concentration: 1 μM, replicates: in singlicate; n = 1
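Also: KINOMEscan kinase panel screen.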

Structure (SMILES)	%Inh [%]
COC(=O)Nc1nc2cc(Oc3ccc(NC(=O)Nc4cc(F)ccc4F)cc3)ccc2[nH]1.Cl [GW701424]	0
O=c1cc(N2CCOCC2)nc2n(Cc3cccc(Cl)c3Cl)c(C3CC3)nn12 [GSK2358994]	0
Nc1nccc(-c2c(-c3ccc(F)cc3)ncn2C2CCN(CC(F)(F)F)CC2)n1 [SB-236560]	0
O=C(Nc1cccc(-c2nn3ncccc3c2-c2ccnc(Nc3cccc(C(F)(F)F)c3)n2)c1)c1c(F)cccc1F [GSK299495]	0
CSc1ccc(-c2cc3ncnc(SCC(=O)O)c3s2)cc1	0
Cn1ccc2ncnc(Oc3ccc(NC(=O)Nc4ccncc4)c(Cl)c3)c21	0
O=c1cc(N2CCOCC2)nc2n(Cc3cccc4ccccc34)ccn12 [GSK2333389]	14
CCc1nc(-c2cccc(C)c2)c(-c2ccnc(NCc3ccccc3)c2)s1	0
CC(C)(C)n1cnc2c(N)ncnc21 [SKF-97359]	0
COc1ccc(CNC(=O)NC2CCN(c3ccnc(Nc4ccc(OC)cc4)n3)C2)cc1 (stereo not shown) [GSK1379727]	0
Fc1ccc(-c2ncn(CCCN3CCOCC3)c2-c2ccccn2)cc1 [SB-211742]	0
O=c1cc(N2CCOCC2)nc2n(Cc3cccc(F)c3)ccn12 [GSK2297430]	0
COc1cc(Nc2nccc(N3CCC(NC(=O)c4cccc(NC(C)=O)c4)C3)n2)cc(OC)c1OC (stereo not shown) [GSK1379754]	10
Cc1cccc(Cn2ccn3c(=O)cc(N4CCOCC4)nc23)c1 [GSK2297542]	2
O=C(NOCC1CC1)c1ccc(F)c(F)c1Nc1ccc(I)cc1Cl	0
C[C@@H](Oc1cc(-n2cnc3ccc(NC(=O)NC(C)(C)C)cc32)sc1C(N)=O)c1ccccc1Cl [GSK346294]	0
Cc1nnc(-c2ccc(C)c(-c3ccc(C(=O)Nc4ccc(NS(C)(=O)=O)cc4)cc3)c2)o1 [GW702865]	0

Structure (SMILES)	%Inh [%]
N#Cc1ccc(-c2cc(-c3c[nH]nc3-c3ccccn3)ccn2)cc1 [GW693028]	6
O=C(Nc1n[nH]c2cc(-c3cccc(F)c3)ccc12)C1CC1 [SB-735464]	2
Cn1cc(-c2ccc3c(c2)CCN3C(=O)Cc2ccccc2Cl)c2c(N)ncnc21 [GSK2608885]	6
CC(C)Oc1ccc2c(-c3ccnc(Nc4ccc(N5CCN(C)CC5)cc4)n3)cnn2n1 [GW696155]	99.9
O=C(NCCCN1CCOCC1)c1cccc(Nc2nccc(Nc3ccc(Oc4ccccc4)cc3)n2)c1 [GW663929]	1
COc1cc2c(cc1OC[C@@H](O)CO)ncc1c3ccc(C#N)cc3[nH]c21	71
CN(C1=C(c2ccccc2)C(=O)NC1=O)c1ccccc1 [SB-334860]	5
Fc1ccc(-c2nn3c(OCC(F)(F)F)cccc3c2-c2ccncc2)cc1 [GW514784]	8
O=C1NC(=O)C(N2CCc3ccccc32)=C1c1cccc(Cl)c1 [SB-408010]	0
Cl.Nc1ncnc2occ(-c3ccc(NC(=O)Nc4cc(C(F)(F)F)ccc4F)cc3)c12 [SB-707548]	0
NS(=O)(=O)CCc1cccc(Nc2nccc(-c3c(-c4cccc(NC(=O)c5c(F)cccc5F)c4)nn4ccccc34)n2)c1 [GSK336735]	0
Cc1nnc(-c2ccc3ncc(-c4ccc(S(C)=O)cc4)n3c2)o1 (stereo not shown)	2
COc1ccc(Nc2nccc(N3CCC(NC(=O)Nc4cccc(C(C)=O)c4)C3)n2)cc1 (stereo not shown) [GSK1379731]	18
NCC(NC(=O)c1cc(-c2cn[nH]c2)c(-c2ccnc3[nH]ccc23)s1)c1ccccc1.O=C(O)C(F)(F)F.O=C(O)C(F)(F)F (stereo not shown) [GSK1325775]	18
N#Cc1c(N2CCOCC2)sc(-c2ccn[nH]2)c1-c1ccc(Cl)cc1	8
c1ccc(-c2n[nH]cc2-c2ccnc3ccccc23)nc1 [GW271431]	0
Nc1nc(-c2ccc3c(N)n[nH]c3c2)cc(N2CCCC2)n1 [GSK2227430]	0
